FLuc counter = inhibits or activates purified firefly luciferase, miR-21 counter-screen | hit rate 6.9% among 360,000 | Potency, µM (top dose mostly 57.5 µM), for inactives: at the highest dose activity change, negative = inhibition, most hits filed as inhibitors | AID 588342 | P08659 | purified FLuc, Km substrates, luminescence inhibition;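 note: plate controls were vehicle for no effect and reference inhibitor for full effect; nearly all actives have a fitted effect of over 55% in size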
Target sequence (P08659 whole entry, looked up): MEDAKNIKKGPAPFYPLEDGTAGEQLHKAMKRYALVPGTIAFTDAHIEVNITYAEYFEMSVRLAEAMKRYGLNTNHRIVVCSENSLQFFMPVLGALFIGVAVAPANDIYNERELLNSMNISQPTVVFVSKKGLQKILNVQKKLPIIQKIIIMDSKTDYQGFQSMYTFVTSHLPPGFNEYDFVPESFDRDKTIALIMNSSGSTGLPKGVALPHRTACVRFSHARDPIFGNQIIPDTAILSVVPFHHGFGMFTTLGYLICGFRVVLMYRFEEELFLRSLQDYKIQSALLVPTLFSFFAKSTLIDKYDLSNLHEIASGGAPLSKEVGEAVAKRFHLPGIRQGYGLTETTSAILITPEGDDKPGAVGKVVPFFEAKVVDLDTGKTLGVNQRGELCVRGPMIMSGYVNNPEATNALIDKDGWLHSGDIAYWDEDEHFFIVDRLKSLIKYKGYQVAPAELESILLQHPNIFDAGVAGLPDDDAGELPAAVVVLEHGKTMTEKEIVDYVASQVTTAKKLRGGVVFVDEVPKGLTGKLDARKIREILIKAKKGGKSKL
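Purified P. pyralis luciferase, 10 nM final, with Km-level 10 uM D-luciferin and 10 uM ATP in 50 mM Tris acetate pH 7.5, 10 mM Mg acetate, 0.01% Tween-20, 0.05% BSA; 6-point qHTS titration about 60 µM downward; luminescence read.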
ELG1 DNA repair = inhibitors of ELG1-dependent DNA repair in HEK293T cells. hit rate 2.3% among 330,000. Potency, µM (series often up to 46.1 µM), inactives show top-dose activity change, negative = inhibition, most hits filed as inhibitors. AID 504467. HEK293T ELG1-luciferase reporter, luminescence, 16 h; DNA damage induced by 5-fluorouridine; note: % is set by controls: 0 for no effect and ±100 for the full control effect; nearly all actives have a fitted effect of over 55% in size
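Quantitative HTS, concentration-response format. 2,000 cells/well co-treated with 5-fluorouridine and compound, 16 hr in 5% CO2 at 37 °C; ONE-Glo luminescence read after 30 min.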
Rab9 promoter act = activators of Rab9 promoter; Potency, µM (series often up to 9.22 µM), for inactives: top-dose activation, negative = inhibition, most hits filed as activators; Huh7 Rab9 promoter-luciferase reporter, luminescence, 24 h; hit rate 2.8% among 320,000; AID 485297; note: % of control where 0% means no effect; nearly all actives have a fitted effect of over 60% in size
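Cell-based reporter: Huh7 stable for Rab9 promoter-driven luciferase, plated in reduced-serum medium with 10% FBS at 1500 cells/well, compound-treated 24 h at 37 °C, luminescence read after 10 min reagent.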
ELG1 genotoxic = induces genotoxicity in HEK293T cells with luciferase-tagged ELG1; hit rate 1.3% among 330,000; HEK293T ELG1-luciferase reporter, luminescence, 16 h; Potency, µM (series often up to 46 µM), inactives show at the top dose activity change, positive = activation, actives largely listed as activators; AID 504466; note: % of control where 0% means no effect; nearly all actives have a fitted effect of over 60% in size
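ELG1-luciferase HEK293T cells, 2,000/well; compound pinned in; 16 hr, 37 °C, 5% CO2; ONE-Glo, 30 min RT; luminescence on CCD imager.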
SMN2 splice enh = enhancers of SMN2 splice variant expression; hit rate 2.8% among 210,000; HEK293 SMN2-luciferase splicing reporter, luminescence, 30-36 h; Potency, µM (doses to about 46.1 µM), without a hit: at the highest dose activity change, positive = activation, actives largely listed as activators; note: % of control where 0% means no effect; nearly all actives have a fitted effect of over 55% in size
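HEK293 cells carry an SMN2 […]–luciferase reporter in which exon 7 inclusion puts luciferase in frame. Cells were plated 10-12 h before compound addition, then incubated 30-36 h at 37C. ONE-Glo luminescence was read; sodium butyrate at 4.5 mM final served as control.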
NPC1 promoter act = activates the NPC1 promoter; Huh7 NPC1 promoter luciferase reporter, 24 h; Potency, µM (top dose mostly 9.22 µM), for inactives: top-dose activation, hits mostly activators; hit rate 2.4% among 320,000; note: % of control where 0% means no effect; nearly all actives have a fitted effect of over 60% in size
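Luciferase expression driven by the NPC1 promoter was measured in stably transfected Huh7 cells after a 24 h compound incubation, using a luciferase reagent and a luminescence read.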
Numbers without * were called inactive; ? = inconclusive; / = no result shown; [ ] = another dose, or the depositor's remark. Only some compounds are listed: those with a hit (about 9.2% of all), similar ones and a draw of the others. Calls come from the whole dose curve; as a rule, active = well fitted curve in the direction sought with a large enough effect; inconclusive = small, poorly fitted or top-dose-only effect, or another doubt; inactive = no such curve, though single readings can be large; an effect the other way counts as inactive or inconclusive. Potency is the fitted concentration of half-maximal effect.

SMILES | FLuc counter | ELG1 DNA repair | Rab9 promoter act | ELG1 genotoxic | SMN2 splice enh | NPC1 promoter act
COc1ccc(C(=O)Nc2ccc(O)cc2C(=O)O)cc1 | 11µM* | 6% | 3% | -2% | -6% | -4%
CCOC(=O)C1(Cc2cccc(OC)c2)CCCN(C(=O)c2cc(C)[nH]n2)C1 (stereo not given) | 1% | -17% | -2% | -5% | / | -3%
Cc1ccc(CCNC(=O)c2ccc3nc(N4CCC(C)CC4)sc3c2)cc1 | -14% | / | / | / | 0% | /
COc1ccc(S(=O)(=O)N2CCCCC2)cc1NC(=O)CSc1ncnc2ccccc12 | 8.5µM* | ? | -47% | -6% | -45% | -10%
COc1ccc(-c2ccc(C#N)c(SCC(=O)NCc3ccco3)n2)cc1OC | -1% | ? | -3% | 0% | / | -4%
CC1(C)O[C@@H]2[C@H](O1)[C@@H](COS(=O)(=O)O)O[C@H]2n1c(=S)[nH]c2c(=O)[nH]c(N)nc21 | 1% | 13% | -3% | 1% | / | 0%
COc1ccc(/C=C2\SC(N3CCCCC3)=NC2=O)cc1OC | 11µM* | ? | -5% | ? | / | 1%
O=C(N/N=C/c1cccc(Oc2ccccc2)c1)c1ccccc1Br | -19% | ? | -6% | -1% | -20% | -6%
O=C(Nc1ccc2c(c1)OCCO2)c1cccnc1 | ? | ? | 4µM* | ? | ? | ?
CC(=O)NCCNC(=O)CCCc1nnc2n(CC(C)C)c(=O)c3sccc3n12 | -4% | / | / | / | / | /
Cc1cc(Nc2ccccc2)n(C(=O)c2ccc(Cl)cc2)n1 | 11µM* | ? | 8% | 11% | 20% | 17%
Cc1cccc(NNC(=O)C(=O)NNc2cccc(C)c2)c1 | 1% | 6.5µM* | -1% | 6% | / | 2%
CC(C)(C)C(=O)Nc1cccc(-c2cc(-c3c(Cl)cccc3Cl)no2)c1 | -3% | 8.2µM* | -13% | -1% | / | 1%
CCC(O)c1cc2c(cc1NC(=O)c1cccc(Br)c1)OCCO2 (stereo not given) | -17% | / | / | / | -11% | /
O=C(O)c1ccc2cccc(O)c2n1 | -11% | -9% | -6% | 0% | / | 2%
COc1cc([N+](=O)[O-])ccc1N1C(=O)C2C3C=CC(C4CC34)C2C1=O (stereo not given) | 13µM* | -6% | 0% | -3% | -14% | -10%
COc1ccccc1N1CCN(/N=C/c2ccc([N+](=O)[O-])cc2)CC1 | 15µM* | ? | 4µM* | -5% | / | ?
COc1ccc(C(=O)Cc2ccc3c(c2)OCO3)c(O)c1 | 2.7µM* | ? | 4µM* | ? | 5.6µM* | 2.8µM*
O=C(NCCCn1ccnc1)c1cc(-c2cccnc2)nc2ccc(Br)cc12 | ? | -8% | 4% | -8% | 7% | -5%
Cc1csc2nc(CSc3nc4ccccc4o3)cn12 | 21µM* | ? | ? | ? | 13% | 4µM*
S=C(Nc1ccc2c(c1)OCCO2)Nc1ccccc1Cl | 15µM* | ? | 25% | ? | / | 19%
O=C(Nc1nccs1)c1ccc(Br)c(S(=O)(=O)N2CCOCC2)c1 | -18% | 21µM* | -2% | -4% | -49% | 0%
COc1ccc(OCC(=O)Nc2ccc(NC(=O)c3cccs3)cc2)cc1 | 4% | ? | 3% | 12% | / | 1%
CC(C)(C)C(=O)NC1(C(F)(F)F)NC(=O)N(c2ccccc2F)C1=O (stereo not given) | 0% | 23% | -3% | 3% | / | -1%
O=C(Nc1ccc2cccnc2c1)c1ccc(Br)cc1 | 19µM* | ? | 7% | 10% | / | 16%
SMILES | FLuc counter | ELG1 DNA repair | Rab9 promoter act | ELG1 genotoxic | SMN2 splice enh | NPC1 promoter act
Cc1ccc(C(=O)C(C)OC(=O)Cn2c(C)csc2=O)cc1 (stereo not given) | 2% | -1% | 12% | 4% | / | -4%
Cc1sc2ncnc(Sc3ccccc3C(=O)Nc3ccc(Br)cc3)c2c1C | -20% | ? | -2% | 0% | / | 4%
COc1ccc(NC(=O)CN(c2ccccc2)S(=O)(=O)N(C)C)cc1OC | 2% | 0% | -1% | -7% | 1µM* | 2%
CCOC(=O)c1ccc(NC(=O)C2C3CCCCC32)cc1 (stereo not given) | 15µM* | ? | ? | 23% | / | ?
Cc1ccc(O)c(NC(=O)c2ccc3c(c2)C(=O)N(Cc2cccnc2)C3=O)c1 | 1.9µM* | -1% | -1% | 8% | / | 1%
Cc1nn(-c2nc3ccccc3[nH]2)c(N)c1-c1ccccc1 | 1.9µM* | ? | 0.63µM* | ? | 2µM* | 1.6µM*
Cc1noc(C)c1S(=O)(=O)N1CCc2nc(COc3ccccc3)c3c(c2C1)CO[C@@H](C)C3 | / | / | / | / | -10%[9.22 µM] | /
N#Cc1nc(-c2cccc3ccccc23)oc1N1CCCCC1 | ? | 59% | ? | 16% | 8% | ?
Nc1ccccc1SC1CC(=O)N(c2ccc3c(c2)OCCO3)C1=O (stereo not given) | ? | ? | 2.2µM* | 7% | / | ?
C=C1c2c(Cl)ccc(O)c2C(O)=C2C(=O)[C@@]3(O)C(O)=C(C(N)=O)C(=O)[C@@H](N(C)C)[C@@H]3[C@@H](O)[C@H]12 | / | / | / | / | -10%[20.6 µM] | /
CSC1=NSC2=NC(=O)/C(=C\c3cccs3)C(=N)N12 | 9.5µM* | ? | 1.4µM* | ? | 0.5µM* | 3.5µM*
CCc1cccc(NC(=O)CCCSc2nc3ccccc3[nH]2)c1 | -13% | ? | -2% | -5% | -24% | 1%
CCOC(=O)C1CCCN(C(=O)/C=C/c2ccc(Cl)cc2)C1 (stereo not given) | -20% | 4% | 3% | -1% | -6% | 0%
COc1ccc(/C=N/NC(=O)c2ccccc2O)cc1Cn1nnc2ccccc21 | 21µM* | -3% | 1% | 1% | / | 0%
CC(=O)Nc1nc(-c2cccs2)cs1 | ? | ? | 29% | 1% | -5% | ?
COCCCNC(=O)c1cc(Nc2ccc(OC)cc2OC)nc2ccccc12 | 19µM* | -14% | -6% | -7% | / | 12%
COc1ccc(C2CC(=O)c3c(O)cc(O[C@H]4OC(COC5OC(C)C(O)C(O)[C@@H]5O)C(O)C(O)C4O)cc3O2)cc1O (stereo not given in full) | / | / | / | / | 5% | /
